About 83,000 compounds went through this panel and 20% of them were active in at least one assay; those are over-represented in the sample as a whole.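 How to read the values: 0–100, growth inhibition (40 = 60% inhibited); 0, no net growth; -100 to 0, cell death (-40 = 40% of starting cells died; -100 = all dead).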 A number with no mark means an inactive call. The source made the active and inactive calls. Rule for the calls: active = growth percent below 10; inactive = the rest.
Tests used:
Assay in all cases: NCI-60 one-dose screen, 48 h (100 = growth as untreated, 0 = no growth, -100 = all killed)
NCI-H23 lung = conditions: 10 µM unless noted
NCI-H226 lung = conditions: 10 µM unless noted
NCI-H322M lung = conditions: 10 µM unless noted
NCI-H460 lung = conditions: 10 µM unless noted
HOP-92 NSCLC = conditions: 10 µM
NCI-H522 lung = conditions: 10 µM
A549/ATCC NSCLC = conditions: 10 µM unless noted
786-0 renal = conditions: 10 µM unless noted
COLO 205 colon = conditions: 10 µM unless noted
DU-145 prostate = conditions: 10 µM unless noted
K-562 leukemia = conditions: 10 µM unless noted
MALME-3M melanoma = conditions: 10 µM unless noted
MDA-MB-231 breast = conditions: 10 µM unless noted
RXF 393 renal = conditions: 10 µM unless noted
SF-268 CNS = conditions: 10 µM unless noted
SF-295 CNS = conditions: 10 µM unless noted
SF-539 CNS = conditions: 10 µM unless noted
UACC-257 melanoma = conditions: 10 µM unless noted
M14 melanoma = conditions: 10 µM unless noted

| Compound | growth (NCI-H23 lung) | growth (NCI-H226 lung) | growth (NCI-H322M lung) | growth (NCI-H460 lung) | growth (HOP-92 NSCLC) | growth (NCI-H522 lung) | growth (A549/ATCC NSCLC) | growth (786-0 renal) | growth (COLO 205 colon) | growth (DU-145 prostate) | growth (K-562 leukemia) | growth (MALME-3M melanoma) | growth (MDA-MB-231 breast) | growth (RXF 393 renal) | growth (SF-268 CNS) | growth (SF-295 CNS) | growth (SF-539 CNS) | growth (UACC-257 melanoma) | growth (M14 melanoma) |
| --- | --- | --- | --- | --- | --- | --- | --- | --- | --- | --- | --- | --- | --- | --- | --- | --- | --- | --- | --- |
| O=C(/C=C1\C(=O)N(Cc2ccc([N+](=O)[O-])cc2)c2ccccc21)c1ccc(OCCN2CCCC2)cc1 | 69.2% | 78.5% | 66.2% | 91.4% | 46.2% | 38.5% | 93.4% | 69.7% | 81% | 42.9% | 1.78% (active) | 46.8% | 66.5% | 56.7% | 76.9% | 95.6% | 67.6% | 88.4% | 70.2% |
| C#CCCCCCCC[C@@H]1OC(=O)[C@H]([C@@H](C)CC)NC(=O)[C@@H]([C@@H](C)CC)NC(=O)CC(=O)[C@@H]1C | 99.2% | 86.1% | 96.9% | 102% | 77.3% | 90.7% | 107% | 109% | 119% | 106% | 92.5% | 94.7% | 85.7% | 101% | 94.8% | 98.6% | 96.2% | 121% | 93.3% |
| CCC(C)C1NC(=O)C(CC(C)C)NC(=O)C(C)NC(=O)C(C(C)C)NC(=O)C(CCCCN)NC(=O)C(CC(C)C)NC(=O)C(C(C)C)NC(=O)[C@H](C)NC(=O)C(C(C)CC)NC(=O)C(CCCN=C(N)N)NC(=O)C(CCCCN)NC(=O)C(CCCN=C(N)N)NC(=O)C(CCCCN)NC(=O)C([C@H](C)CC)NC(=O)C(CCCCN)NC1=O (some centres undefined) | 8.22% (active) | 44.9% | 64.9% | 4.91% (active) | -21.8% (active) | -5.53% (active) | 22.3% | 10.5% | -73% (active) | 23.8% | 8.83% (active) | 15.2% | -0.693% (active) | 33% | 20.3% | 21.4% | 67.2% | 1.31% (active) | 17.7% |
| COc1cc2c(cc1OC)C(Cc1cc(OC)c(OC)cc1[N+](=O)[O-])=NCC2 | 67.5% | 88.7% | 94.9% | 64.8% | 48.5% | 82.6% | 90% | 87.6% | 94.9% | 101% | 69% | 101% | 82.6% | 90.8% | 90% | 42.9% | 80.6% | 102% | 60.1% |
| CC(=O)NNC(=O)c1sc(NC(C)=O)nc1C | 98.2% | 93.1% | 121% | 108% | 57.4% | 139% | 104% | 122% | 108% | 113% | 61.4% | 168% | 100% | 112% | 93.2% | 106% | 97.8% | 105% | 115% |
| CC(O)C(N)=O (centres undefined) | 95.6% | 102% | 108% | 105% | 101% | 102% | 109% | 98.8% | 104% | 109% | 101% | 105% | 114% | 107% | 103% | 95% | 94.7% | 112% | 97.9% |
| [2H]c1nc(=Nc2cc(NC(=O)C=C)c(N(C)CCN(C)C)cc2OC)[nH]c(-c2cn(C([2H])([2H])[2H])c3ccccc23)c1[2H] | 60.3% | 75.2% | 2.1% (active) | 57.3% | 22.9% | 13.3% | 40.6% | 48.7% | 29.4% | 45% | -18.3% (active) | 8.26% (active) | 54% | 44.1% | 51.2% | 85.4% | 40.5% | -2.01% (active) | -52.7% (active) |
| Clc1ccc(N/N=C/c2ccccn2)nc1 | 6.51% (active) | -12.3% (active) | 23.6% | 3.11% (active) | 39.7% | 37.5% | 11.2% | 7.14% (active) | 13.6% | 19.2% | 10.8% | 1.36% (active) | 34.5% | 16.2% | 6.56% (active) | 1.61% (active) | 1.62% (active) | 1.06% (active) | -25.7% (active) |
| CCCCCCCCc1ccc(CCC(N)(CO)CO)cc1 | 68.9% | 94.3% | 3.56% (active) | 0.54% (active) | -5.83% (active) | -51.7% (active) | 0.665% (active) | -44.2% (active) | -87.5% (active) | 3.12% (active) | -25.2% (active) | 26.2% | -24.1% (active) |  | 20.3% | 67.9% | 17.3% | 53.7% | 50% |
| NNC(=S)N1N=C(c2cc3ccccc3o2)CC1c1c[nH]c2ccccc12 (centres undefined) | 56.4% | 69.7% | 39.6% | 24.7% | 50.1% | 42.6% | 48.4% | 22% | 52.2% | 50.9% | 9.64% (active) |  | 41.6% | 77.7% | 29.6% | 38.9% | 57.9% | 64.2% | 52.1% |
| CCC1(CC)C(OC)NC(Br)=C(C#N)C1(C#N)C(N)=O (centres undefined) | 99.1% | 114% | 118% | 115% | 77.3% | 98% | 114% | 94.3% | 126% | 97.5% | 91.5% | 137% | 102% | -5.04% (active) | 131% | 122% | 93.9% | 103% | -100% (active) |
| Cc1c(O)c(N=Nc2ccc(C(=O)O)c(O)c2)c2ccccc2c1O | 92.3% | 104% | 105% | 96.7% | 77.7% | 100% | 78.9% | 104% | 119% | 94.3% | 60.6% | 97.4% | 86.4% | 13.3% | 119% | 116% | 81.7% | 95.6% | 53.4% |
| O=C(Oc1ccccc1)c1ccccc1Cl | 104% | 106% | 104% | 103% | 90.1% | 121% | 99.9% | 101% | 104% | 114% | 107% | 101% | 111% | 110% |  | 110% | 94.2% | 102% | 102% |
| N=C(N)N=Nc1ccc(NN=C(N)N)cc1 | 104% | 81.5% | 126% | 85.8% | 96% | 88.1% | 8.54% (active) | 98.9% | 64.1% | 95.4% | 96.2% | 138% | 86.2% | 81.6% |  | 101% |  | 94% | 78.6% |
| CCOc1ccccc1/C=N\N=C(N/N=C/c1ccccc1OCC)N/N=C/c1ccccc1OCC | 18.8% | 20.3% | 11.3% | 1.36% (active) | -21.1% (active) | 1.5% (active) | 9.6% (active) | 22.9% | -38.9% (active) | 16.1% | 21.4% | 24.1% | 9.5% (active) | 19.2% |  | 9.61% (active) |  | 7.38% (active) | 32.3% |
| Nc1cc(N)c2nc(NCCc3ccc(Cl)c(Cl)c3)cnc2c1 | 63.8% | 61.4% | -3.74% (active) | 71.9% | -54.9% (active) | 17.3% | 71.1% | 37.5% | 5.65% (active) | 101% | -23.1% (active) |  | -23.5% (active) | 51.1% | 30.8% | 89.4% | 89.6% | 90.4% |  |
| COc1cccc2c1nc1cccc(OC)c1[n+]2[O-] | 9.62% (active) | 71.2% | 78.6% | 14.1% | 31.4% | 20.2% | 36.8% | 32.5% | 77.9% | 13.8% | 39.8% | 16.4% | 78.5% | -39.6% (active) | 36.9% | 36.7% | 25.2% | 58.2% | -3.49% (active) |

Source: PubChem BioAssay (NCI)
